The values below come from PubChem BioAssay (EPA / NIEHS).

Results filed as inconclusive are left out. Activity calls are given as the source filed them. The calls were made as follows: active = hit-call score of the fitted dose curve at least 0.9, where 1 is the maximum; inconclusive = response in the unintended direction; inactive = score below 0.9.

The AC50 is the midpoint of the concentration-response curve, whichever way the signal moves.

The target of assay [1] is Peroxisome proliferator-activated receptor gamma (Homo sapiens) (UniProt P37231). Nature of the assay: NVS_NR_hPPARg: NovaScreen (NVS) Nuclear Receptor Binding Assay for human Peroxisome Proliferator-activated Receptor gamma (PPARg) (AID 2283370). The essentials:
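Fluorescence polarization readout of ligand binding to extracted human PPARg, measured at 2 h. Duplicate single-point screen at 25 uM, then concentration-series retesting; activity defined as signal loss versus DMSO.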

Assay [2] has as its system guinea pig Dopamine Transporter (DAT), gene 100714898. Nature of the assay: NVS_TR_gDAT: NovaScreen (NVS) Transporter Assay for guinea pig Dopamine Transporter (DAT) (AID 2283369).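 Also: active compounds lower bound radioligand signal relative to DMSO.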 The essentials:
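Radioligand displacement on membranes from guinea pig striatum, 2 h exposure, bound label counted by filtration and scintillation. Tested at 25 uM in duplicate, then actives in concentration series to 50 uM; DMSO as negative control.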

Assay [3] has as its target human Norepinephrine Transporter (NET), SLC6A2 (gene 6530) (UniProt P23975). Nature of the assay: NVS_TR_hNET: NovaScreen (NVS) Transporter Assay for human Norepinephrine Transporter (NET) (AID 2283377).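 Also: cell-free membrane protein extracted from CHO cells expressing human NET.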 The essentials: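 Radioligand binding to human NET in cell-free CHO-derived protein preparations, read by filter-based scintillation counting 1 hour after dosing. Loss of signal versus DMSO baseline indicated displacement; primary screening in duplicate at 25 uM, actives then titrated.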

Assay [4] addresses Norway rat Vesicular Monoamine Transporter (VMAT2), neurotransmitter transporter, Slc18a2 (gene 25549) (UniProt Q01827). Nature of the assay: NVS_TR_rVMAT2: NovaScreen (NVS) Transporter Assay for Norway rat Vesicular Monoamine Transporter (VMAT2), neurotransmitter transporter (AID 2283376).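 Also: actives lower the bound radioligand signal below the DMSO level.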 The essentials: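 Rat forebrain tissue preparation used in a cell-free radioligand binding format; displacement read by filter-based scintillation counting 1 hour after dosing. Primary screen in duplicate at 25 uM, actives then run in concentration series; loss of signal versus DMSO baseline.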

Assay [5] concerns the target Estrogen receptor beta (Homo sapiens) (UniProt Q92731). Nature of the assay: OT_ER_ERbERb_1440: Odyssey Thera (OT) 24-hour HEK293T Protein-Complementation Assay for Estrogen Receptor-beta/-beta Homodimer (AID 2283380).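 Also: fluorescence gain from ER beta LBD homodimer complementation read by laser scanning cytometry; scored as signal increase over DMSO baseline for both agonists and antagonists.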 The essentials: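 HEK293T cells stably expressing human ER-beta LBD (aa 310-547) PCA homodimer pair, dosed 24 h; formaldehyde-fixed, Draq5-stained. Readout: increase in nuclear (agonist) or nuclear plus cytoplasmic (antagonist) fluorescence intensity versus DMSO, gain-of-signal fitting.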

The target of assay [6] is human Adenosine Transporter (Adot), SLC29A1 (gene 2030) (UniProt Q99808). As to the kind of experiment: NVS_TR_hAdoT: NovaScreen (NVS) Transporter Assay for human Adenosine Transporter (Adot) (AID 2283368). The essentials:
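U937-derived membranes, cell-free radioligand binding, filter scintillation 1 h after dosing. 25 uM duplicate screen; hits (e.g. 30% inhibition) run in concentration-response up to 50 uM; loss of signal versus DMSO.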

The test system of assay [7] is rat Norepinephrine Transporter (NET), gene 83511. As to the kind of experiment: NVS_TR_rNET: NovaScreen (NVS) Transporter Assay for rat Norepinephrine Transporter (NET) (AID 2283373). The procedure:
NVS_TR_rNET is a biochemical, single-readout assay that uses extracted gene-proteins from Rat forebrain membranes in a tissue-based cell-free assay. Measurements were taken 1 hour after chemical dosing in a 48-well plate.NVS_TR_rNET is one of one assay component(s) measured or calculated from the NVS_TR_rNET assay. It is designed to make measurements of radioligand binding, a form of binding reporter, as detected with scintillation counting signals by Filter-based radiodetection technology.Data from the assay component NVS_TR_rNET was analyzed into 1 assay endpoint. This assay endpoint, NVS_TR_rNET, was analyzed in the positive analysis fitting direction relative to DMSO as the negative control and baseline of activity. […] Furthermore, this assay endpoint can be referred to as a primary readout, because the performed assay has only produced 1 assay endpoint. […]
Binding assays used specific radioligands (tritiated, iodinated) with non-radioactive competitive displacement ligands in agonist or antagonist protocols (as indicated) and various reference compounds and inhibitors to titrate specific binding to receptors and transporters. Most enzyme assays (CYPs, kinases, phosphatases, proteases, HDACs) used recombinant protein and specific substrates (fluorescence mostly, some colorimetric and radioactive) and inhibitors, followed by a biochemical separation of substrate and product. […]

For assay [8], the target named is mouse Estrogen Receptor alpha (Era), Esr1 (gene 13982) (UniProt P19785). Nature of the assay: NVS_NR_mERa: NovaScreen (NVS) Nuclear Receptor Binding Assay for mouse Estrogen Receptor alpha (Era) (AID 2283378).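 Also: hit means loss of bound radioligand signal relative to DMSO.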 The essentials:
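Filter radiodetection of radioligand displacement from extracted receptor protein, measured 18 h post-dose. Single 25 uM concentration in duplicate initially, with concentration-series follow-up. Binding loss fitted relative to DMSO.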

The target of assay [9] is human Serotonin Transporter (SERT), SLC6A4 (gene 6532) (UniProt P31645). Nature of the assay: NVS_TR_hSERT: NovaScreen (NVS) Transporter Assay for human Serotonin Transporter (SERT) (AID 2283372). The essentials:
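Radioligand binding to native SERT in human platelet membranes, read by filter-based scintillation counting 1 h after dosing. Primary screen in duplicate at 25 uM; actives followed up in concentration series; loss of signal versus DMSO baseline.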

The target in assay [10] is rat Serotonin Transporter (SERT), Slc6a4 (gene 25553) (UniProt P31652). Nature of the assay: NVS_TR_rSERT: NovaScreen (NVS) Transporter Assay for rat Serotonin Transporter (SERT) (AID 2283375). The essentials: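 Radioligand binding with competitive displacement on rat forebrain membrane preparations, counted by filtration and scintillation after 1 h. Primary single-point duplicates at 25 uM; active chemicals followed up in concentration-response. DMSO served as baseline.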
Chain of rat Serotonin Transporter (SERT), Slc6a4 (gene 25553) (P31652 whole entry, looked up): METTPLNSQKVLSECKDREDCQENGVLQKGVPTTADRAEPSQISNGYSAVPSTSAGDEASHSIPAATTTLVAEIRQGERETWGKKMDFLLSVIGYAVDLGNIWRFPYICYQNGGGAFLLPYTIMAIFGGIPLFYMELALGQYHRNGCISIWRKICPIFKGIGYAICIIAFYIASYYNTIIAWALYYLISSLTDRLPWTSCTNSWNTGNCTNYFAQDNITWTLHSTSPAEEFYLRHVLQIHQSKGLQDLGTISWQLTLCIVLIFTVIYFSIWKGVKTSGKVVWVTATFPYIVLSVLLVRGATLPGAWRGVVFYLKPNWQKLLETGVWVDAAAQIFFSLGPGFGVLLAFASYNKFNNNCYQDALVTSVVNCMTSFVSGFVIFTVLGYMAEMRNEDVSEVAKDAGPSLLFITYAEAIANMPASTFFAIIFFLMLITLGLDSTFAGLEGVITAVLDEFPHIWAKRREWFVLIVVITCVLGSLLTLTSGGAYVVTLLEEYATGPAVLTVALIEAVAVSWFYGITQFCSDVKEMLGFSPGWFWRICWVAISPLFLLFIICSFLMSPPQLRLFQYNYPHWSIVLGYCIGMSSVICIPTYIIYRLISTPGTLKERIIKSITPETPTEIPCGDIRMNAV

Chain of Peroxisome proliferator-activated receptor gamma (Homo sapiens) (P37231 whole entry, looked up): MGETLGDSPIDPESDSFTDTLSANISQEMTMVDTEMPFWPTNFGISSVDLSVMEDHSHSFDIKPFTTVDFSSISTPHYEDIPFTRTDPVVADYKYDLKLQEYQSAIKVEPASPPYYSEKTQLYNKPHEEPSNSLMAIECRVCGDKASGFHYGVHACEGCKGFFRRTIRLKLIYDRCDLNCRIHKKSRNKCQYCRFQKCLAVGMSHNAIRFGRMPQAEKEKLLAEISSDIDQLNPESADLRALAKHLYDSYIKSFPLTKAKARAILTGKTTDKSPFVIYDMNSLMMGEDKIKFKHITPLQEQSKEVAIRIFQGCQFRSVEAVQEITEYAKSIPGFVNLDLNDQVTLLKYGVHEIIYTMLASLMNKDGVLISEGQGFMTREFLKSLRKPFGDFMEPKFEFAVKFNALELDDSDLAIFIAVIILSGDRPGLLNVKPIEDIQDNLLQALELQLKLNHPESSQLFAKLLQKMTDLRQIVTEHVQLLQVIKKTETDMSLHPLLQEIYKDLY
Chain of human Norepinephrine Transporter (NET), SLC6A2 (gene 6530) (P23975 whole entry, looked up): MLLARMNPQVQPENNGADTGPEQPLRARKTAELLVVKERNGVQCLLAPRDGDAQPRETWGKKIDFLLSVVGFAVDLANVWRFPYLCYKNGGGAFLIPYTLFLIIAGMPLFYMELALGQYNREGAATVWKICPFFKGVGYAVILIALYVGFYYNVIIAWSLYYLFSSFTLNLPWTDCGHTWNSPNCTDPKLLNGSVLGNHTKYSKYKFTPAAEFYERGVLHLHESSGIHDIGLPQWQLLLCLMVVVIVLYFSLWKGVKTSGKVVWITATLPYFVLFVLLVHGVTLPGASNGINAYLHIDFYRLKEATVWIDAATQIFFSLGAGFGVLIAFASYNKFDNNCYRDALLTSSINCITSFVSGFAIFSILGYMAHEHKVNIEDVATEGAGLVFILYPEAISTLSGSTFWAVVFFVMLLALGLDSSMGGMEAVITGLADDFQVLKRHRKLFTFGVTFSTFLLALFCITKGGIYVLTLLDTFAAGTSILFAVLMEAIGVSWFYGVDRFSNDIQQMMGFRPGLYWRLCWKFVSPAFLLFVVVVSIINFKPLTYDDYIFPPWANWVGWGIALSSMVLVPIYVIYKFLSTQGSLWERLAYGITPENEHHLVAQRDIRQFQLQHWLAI
Chain of Estrogen receptor beta (Homo sapiens) (Q92731 whole entry, looked up, the tested form may be a part): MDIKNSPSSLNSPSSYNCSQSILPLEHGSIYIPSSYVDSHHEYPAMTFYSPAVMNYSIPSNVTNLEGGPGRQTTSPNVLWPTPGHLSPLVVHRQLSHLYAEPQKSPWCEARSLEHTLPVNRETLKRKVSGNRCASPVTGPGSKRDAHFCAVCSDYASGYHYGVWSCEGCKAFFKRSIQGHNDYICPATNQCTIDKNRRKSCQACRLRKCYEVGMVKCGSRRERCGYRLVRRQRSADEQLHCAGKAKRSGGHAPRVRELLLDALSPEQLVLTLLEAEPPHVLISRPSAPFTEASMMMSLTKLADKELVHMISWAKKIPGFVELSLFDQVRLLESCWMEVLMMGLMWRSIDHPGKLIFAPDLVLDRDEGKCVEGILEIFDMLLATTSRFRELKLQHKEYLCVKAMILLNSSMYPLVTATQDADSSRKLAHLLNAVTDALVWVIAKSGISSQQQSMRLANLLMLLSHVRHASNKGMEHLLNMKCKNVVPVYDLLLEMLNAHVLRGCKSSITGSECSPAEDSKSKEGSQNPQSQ
Chain of Norway rat Vesicular Monoamine Transporter (VMAT2), neurotransmitter transporter, Slc18a2 (gene 25549) (Q01827 whole entry, looked up): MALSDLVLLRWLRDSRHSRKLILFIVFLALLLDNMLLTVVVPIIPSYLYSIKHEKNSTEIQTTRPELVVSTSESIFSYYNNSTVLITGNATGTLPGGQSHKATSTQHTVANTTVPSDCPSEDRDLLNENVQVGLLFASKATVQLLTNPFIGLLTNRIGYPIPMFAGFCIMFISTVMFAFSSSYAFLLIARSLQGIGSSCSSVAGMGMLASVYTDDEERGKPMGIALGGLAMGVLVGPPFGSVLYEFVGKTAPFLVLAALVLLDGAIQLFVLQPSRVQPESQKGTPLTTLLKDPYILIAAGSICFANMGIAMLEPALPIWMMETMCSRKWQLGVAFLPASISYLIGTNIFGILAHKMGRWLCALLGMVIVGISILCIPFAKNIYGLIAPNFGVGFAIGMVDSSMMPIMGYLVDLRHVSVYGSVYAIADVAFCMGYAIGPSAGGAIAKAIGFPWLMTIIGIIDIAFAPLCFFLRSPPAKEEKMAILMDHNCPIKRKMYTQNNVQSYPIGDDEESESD
Chain of human Serotonin Transporter (SERT), SLC6A4 (gene 6532) (P31645 whole entry, looked up): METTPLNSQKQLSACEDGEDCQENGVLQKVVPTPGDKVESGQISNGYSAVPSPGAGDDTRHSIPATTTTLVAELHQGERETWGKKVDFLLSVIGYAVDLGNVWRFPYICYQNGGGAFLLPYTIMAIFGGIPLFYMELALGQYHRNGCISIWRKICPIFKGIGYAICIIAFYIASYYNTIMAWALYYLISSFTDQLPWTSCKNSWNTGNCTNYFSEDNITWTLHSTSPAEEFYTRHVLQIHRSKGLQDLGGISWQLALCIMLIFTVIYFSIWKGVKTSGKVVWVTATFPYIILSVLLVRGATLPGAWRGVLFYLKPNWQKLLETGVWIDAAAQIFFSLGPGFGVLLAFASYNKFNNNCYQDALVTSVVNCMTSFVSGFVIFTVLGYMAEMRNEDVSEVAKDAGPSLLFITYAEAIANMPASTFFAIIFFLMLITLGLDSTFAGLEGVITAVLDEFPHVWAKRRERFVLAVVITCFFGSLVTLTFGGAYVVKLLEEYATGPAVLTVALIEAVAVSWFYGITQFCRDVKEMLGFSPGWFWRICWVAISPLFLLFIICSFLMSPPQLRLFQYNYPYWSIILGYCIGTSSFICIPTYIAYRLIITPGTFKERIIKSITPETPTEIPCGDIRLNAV
Chain of mouse Estrogen Receptor alpha (Era), Esr1 (gene 13982) (P19785 whole entry, looked up): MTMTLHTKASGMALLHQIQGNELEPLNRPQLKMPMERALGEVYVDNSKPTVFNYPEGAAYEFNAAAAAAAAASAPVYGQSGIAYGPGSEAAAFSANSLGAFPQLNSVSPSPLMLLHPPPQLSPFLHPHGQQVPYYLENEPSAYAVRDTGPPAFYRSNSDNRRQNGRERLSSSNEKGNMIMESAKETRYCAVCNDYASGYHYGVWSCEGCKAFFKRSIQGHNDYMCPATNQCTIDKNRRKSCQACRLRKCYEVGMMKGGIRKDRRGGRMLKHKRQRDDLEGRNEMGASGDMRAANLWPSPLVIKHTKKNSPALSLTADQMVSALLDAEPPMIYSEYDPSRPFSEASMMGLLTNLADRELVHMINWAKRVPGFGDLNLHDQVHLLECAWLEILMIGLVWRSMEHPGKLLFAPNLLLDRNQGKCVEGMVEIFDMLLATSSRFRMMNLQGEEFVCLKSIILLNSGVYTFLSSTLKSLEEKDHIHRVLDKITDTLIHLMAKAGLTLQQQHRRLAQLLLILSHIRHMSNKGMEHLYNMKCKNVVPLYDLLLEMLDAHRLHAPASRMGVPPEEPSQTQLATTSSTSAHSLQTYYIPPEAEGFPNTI
Chain of human Adenosine Transporter (Adot), SLC29A1 (gene 2030) (Q99808 whole entry, looked up): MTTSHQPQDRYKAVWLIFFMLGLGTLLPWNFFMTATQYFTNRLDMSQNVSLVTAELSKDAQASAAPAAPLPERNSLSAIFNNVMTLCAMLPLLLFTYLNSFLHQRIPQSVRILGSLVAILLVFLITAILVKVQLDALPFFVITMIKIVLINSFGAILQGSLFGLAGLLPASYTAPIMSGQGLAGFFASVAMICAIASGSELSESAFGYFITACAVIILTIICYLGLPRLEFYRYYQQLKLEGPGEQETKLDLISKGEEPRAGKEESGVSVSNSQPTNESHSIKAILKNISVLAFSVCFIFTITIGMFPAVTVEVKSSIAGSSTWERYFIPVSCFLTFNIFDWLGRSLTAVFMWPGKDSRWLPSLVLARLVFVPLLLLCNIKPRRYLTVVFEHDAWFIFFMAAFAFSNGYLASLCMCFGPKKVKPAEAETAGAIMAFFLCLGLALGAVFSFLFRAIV

Take `CCN(CC)c1nc(C)cc(OP(=S)(OC)OC)n1`: in [1], the molecule was called inactive. Regarding `CCSC(=O)N1CCCCCC1`, the outcome in [1] was inactive. Consider `COCC(C)N(C(=O)CCl)c1c(C)csc1C` (configuration not stated), for which the molecule was classed as inactive in assay [1].

Regarding `CCCCC(C#N)(Cn1cncn1)c1ccc(Cl)cc1` (configuration not stated), the half-maximal activity concentration (AC50) in [2] is 15.4 µM (active). The molecule was classed as inactive in assay [1]. As for `CC1(C)C(C=C(Cl)Cl)C1C(=O)OC(C#N)c1cccc(Oc2ccccc2)c1` (configuration not stated), the figures for the AC50 in assay [2] and in assay [3] were 9.19 µM (active) and 12.2 µM (active), respectively.

With `Nc1c(Cl)c(F)nc(OCC(=O)O)c1Cl`, the result in assay [1] was inactive. For `CC(C)NC(=O)N1CC(=O)N(c2cc(Cl)cc(Cl)c2)C1=O`, the call in assay [1] and in [4] was inactive. As for `CCNP(=S)(OC)O/C(C)=C/C(=O)OC(C)C` (configuration not stated), the molecule was called inactive in [1]. Consider `CCCCC(O)(Cn1cncn1)c1ccc(Cl)cc1Cl` (configuration not stated), for which the molecule was called inactive in assay [1] and in assay [5]. For the same molecule, the values for the half-maximal activity concentration (AC50) in assay [4] and in assay [3] were 15 µM (active) and 13.3 µM (active), respectively. On to `Nc1c(Cl)c(Cl)nc(C(=O)O)c1Cl`, for which, in assay [6], the molecule was called inactive. For the molecule `N#Cc1c(Cl)cccc1Cl`, in assay [1], the result was inactive. As to `N#Cc1c[nH]cc1-c1cccc2c1OC(F)(F)O2`, the call in assay [1] and in [4] was inactive. Regarding `O=C1C2CC=CCC2C(=O)N1SC(Cl)(Cl)Cl` (configuration not stated), the molecule was classed as inactive in [1]. Consider `CC(C)(C)C(=O)C(Oc1ccc(Cl)cc1)n1cncn1` (configuration not stated), for which the molecule was classed as inactive in [1].

On to `CCOc1cc(C(C)(C)C)ccc1C1COC(c2c(F)cccc2F)=N1` (configuration not stated), for which, in [2], the result was inactive. As for `COCC(=O)N(c1c(C)cccc1C)C(C)C(=O)OC` (configuration not stated), the outcome in assay [1] was inactive. Take `Cc1cc(C)nc(Nc2ccccc2)n1`: the concentration at half-maximal activity (AC50) in [2] is 22 µM (active); in [7], 6.21 µM (active); in assay [3], 4.72 µM (active). Further, the result in [1] and in [4] was inactive. For `OC(c1ccc(Cl)cc1)(c1ccc(Cl)cc1)C(Cl)(Cl)Cl`, the result in assay [2] and in [8] was inactive. Moreover, the half-maximal activity concentration (AC50) in [5] is 12.3 µM (active). As for `CC1(C)CCC(=Cc2ccc(Cl)cc2)C1(O)Cn1cncn1` (configuration not stated), the AC50 in [2] is 1.19 µM (active). The result in [8] and in [5] was inactive. On to `COP(=S)(OC)Oc1ccc([N+](=O)[O-])c(C)c1`, for which the figures for the AC50 in [1], in assay [9] and in assay [10] were 3.38 µM (active), 1.99 µM (active) and 3.37 µM (active), respectively. Moreover, the call in assay [5] was inactive. For `CCOC(=O)C(C)OC(=O)c1cc(Oc2ccc(C(F)(F)F)cc2Cl)ccc1[N+](=O)[O-]` (configuration not stated), the molecule was classed as inactive in [2], in assay [1], in [9], in assay [10] and in [5]. For the molecule `CC1(C)C(C(=O)OC(C#N)c2cccc(Oc3ccccc3)c2)C1(C)C` (configuration not stated), in assay [2], the AC50 is 15.8 µM (active). As to `Cn1c(-c2ccccc2)cc(-c2ccccc2)[n+]1C`, the molecule was classed as inactive in assay [7]. Turning to `Clc1nc(Cl)nc(Nc2ccccc2Cl)n1`, the call in [4] was inactive. For `CCOP(=S)(OCC)Oc1nc(Cl)n(C(C)C)n1`, the molecule was called inactive in assay [4].
